# Data from PubChem BioAssay AID504803 (The Scripps Research Institute Molecular Screening Center, 2011).
# The whole screen tested about 340,000 compounds, of which about 1,700 (0.5%) were called active. The sample holds actives, similar compounds and a random draw of the others, so the mix is not that of the screen. Unmarked numbers belong to inactive results. No stated cut-off is given here; in the data, active means inhibition above about 36%; inactive means the rest.
# Biological target: Serine protease HTRA1 (Homo sapiens) (UniProt Q92743)
# Test: HTRA1 serine protease inhibitors, primary screen, biochemical, fluorescence polarization, HTS (AID 504803);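 further: 0% = enzyme with DMSO and 100% = wells lacking enzyme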
# Conditions: recombinant HTRA1, FP-rhodamine activity-based probe, at 5.96 µM, stronger effect = higher value
# Serine protease HTRA1 (Homo sapiens), sequence (Q92743 whole entry, looked up): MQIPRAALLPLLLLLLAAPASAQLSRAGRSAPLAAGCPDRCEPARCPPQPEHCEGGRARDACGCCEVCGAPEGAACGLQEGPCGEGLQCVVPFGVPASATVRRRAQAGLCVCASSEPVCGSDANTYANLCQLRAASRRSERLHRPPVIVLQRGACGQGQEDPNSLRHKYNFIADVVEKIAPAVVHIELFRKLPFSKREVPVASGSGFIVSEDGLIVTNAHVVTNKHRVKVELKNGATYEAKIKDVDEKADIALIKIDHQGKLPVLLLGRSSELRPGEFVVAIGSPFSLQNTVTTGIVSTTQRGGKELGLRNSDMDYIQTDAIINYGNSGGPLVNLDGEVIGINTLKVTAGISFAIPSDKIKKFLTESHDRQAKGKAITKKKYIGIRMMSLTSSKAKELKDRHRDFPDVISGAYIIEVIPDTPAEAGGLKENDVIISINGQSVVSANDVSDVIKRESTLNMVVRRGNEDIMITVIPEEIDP
row,Compound,inhibition
1,COc1ccc(C(=O)c2oc3ccc(Br)cc3c2NC(C)=O)cc1,-1.73%
2,C#Cc1cc(N2CCN(C(=O)c3ccoc3)CC2)n2nc(-c3cccc(Cl)c3)cc2n1,-68.2%
3,COc1cc(C=NC2CCCCC2)ccc1O,0.85%
4,CC(=O)n1c(C=Nc2ccccc2)c(O)c2ccccc21,-1.27%
5,Oc1ccc(N=Cc2sc3ccccc3c2Cl)cc1,65.8% (active)
6,CCCCCNC(=O)C1c2ccccc2Oc2ccccc21,0.55%
7,Cc1cc(C)nc(N/N=C/c2c(CO)cnc(C)c2O)n1,4.05%
8,Cc1ccc(C=O)c([B-](F)(F)F)c1,4.92%
9,CN1c2ccc(C=O)c3c(C=O)ccc(c23)N(C)C1(C)C,53.2% (active)
10,CCOC(=O)C(=Cc1ccccc1)C(=O)c1ccccc1,-10%
11,Cc1cc2cc3n(c2nn1)N=C(Cl)CC3,3.25%
12,COc1ccc(Nc2ccc3ccccc3c2)cc1,24.9%
13,CNC(=S)NNC(=O)c1sccc1OCc1ccccc1,5.29%
14,Cc1noc(C)c1S(=O)(=O)N(C)C[C@H]1OCCCC[C@@H](C)Oc2ccc(NC(=O)CCCN(C)C)cc2C(=O)N([C@H](C)CO)C[C@@H]1C,1.73%
15,CC(C)C1CCN(C(=O)C2CCC(=O)N(C3CCCCCC3)C2)CC1 (stereo unspecified),4.4%
16,C[C@H](CO)N1C[C@H](C)[C@H](CN(C)C(=O)Nc2ccc3c(c2)OCO3)Oc2ncc(Br)cc2C1=O,-0.29%
17,Nc1cc(=O)c2[nH]cnc2[nH]1,-44.6%
18,COC(=O)c1ccccc1N=NNc1ccc([N+](=O)[O-])cc1,3.36%
19,COc1cc(OC)c(C(=O)Nc2ccc(N(C)C)cc2)cc1OC,5.76%

row,Compound,inhibition
1,CN1OC[C@@H]2CN[C@H](c3ccc(-c4ccccc4)cc3)C[C@@H]21,-1.81%
2,CC(C)N=C1CCCC1C(=S)SSC(=S)C1CCCC1=NC(C)C (stereo unspecified),13.4%
3,O=C(COC(=O)CCc1c[nH]c2ccccc12)Nc1cccc(Cl)c1,-2.43%
4,CCCCN1CC(C)(C)[C@H](CC(=O)Nc2ccc(Br)cc2)C1=O,-7.94%
5,Cc1ccc(CN2CCN(c3ncccn3)CC2)c(C)c1,-5.09%
6,CC1=C(C(=O)N2CCOCC2)CC(CC(=O)NCc2ccco2)C(=O)N1Cc1ccc(F)cc1 (stereo unspecified),4.18%
7,COc1ccccc1-c1nc(C(F)(F)F)c(OC)o1,-5.12%
8,Cc1ccc([C@H]2N[C@]3(CCCN(CC4CCCCC4)C3=O)[C@H]3C(=O)N(Cc4ccccc4)C(=O)[C@@H]23)cc1,-16.8%
9,C[C@@H]1CN([C@@H](C)CO)C(=O)CCCn2nncc2CO[C@H]1CN(C)C(=O)Nc1ccc(C(F)(F)F)cc1,-1.93%
10,Clc1ccccc1CSc1nnc(-c2ccco2)c(-c2ccco2)n1,49.6% (active)
11,C[C@H]1CN([C@@H](C)CO)S(=O)(=O)c2ccc(-c3cccc(F)c3)cc2O[C@@H]1CN(C)C,0.65%
12,Cc1cc(C(=O)COC(=O)C2CC2)c(C)n1-c1ccc(F)cc1,4.47%
13,CCc1nnc(SCc2cccc(F)c2)nc1CC,-3.55%
14,COc1ccc2c(c1)CCCO[C@]21O[C@H](CCO)C[C@H](O)[C@H]1O,-2.62%
15,O=C1CC(NNc2ccccc2)C(=O)N1c1cccc(Cl)c1 (stereo unspecified),-8.57%
16,CCOC(=O)Cc1ncccc1C(=O)Nc1ccc(OC(F)(F)F)cc1,-0.74%
17,Cc1cccc(N2CCN(c3ccc(NC(=O)/C=C\C(=O)O)cc3)CC2)c1,52% (active)
18,CCOC(=O)C1=C(O)/C(=C/c2cc(C)n(-c3ccccc3)c2C)N=C1C,20.9%
19,CCc1ccc2c(c1)C1(NN=C(c3ccccc3)S1)C(=O)N2 (stereo unspecified),60.5% (active)

row,Compound,inhibition
1,Cc1ccn2c(-c3csc(Nc4ccc(C(=O)O)cc4)n3)c(C)nc2c1,-2.27%
2,COc1cccc2c1C(=O)c1c(O)c3c(c(O)c1C2=O)CC(O)(C(C)=NNC(=O)c1ccc(Cl)c(Cl)c1)CC3OC1CC(N)C(O)C(C)O1 (stereo unspecified),70.5% (active)
3,COc1ccccc1C1=Nc2cccc3cccc(c23)N1,60.3% (active)
4,CNC(=S)NNC(=O)c1cccn(Cc2ccccc2)c1=O,3.18%
5,C[C@H]1CN([C@@H](C)CO)C(=O)CCCn2cc(nn2)CO[C@@H]1CN(C)C(=O)Nc1ccccc1,2.55%
6,CC(OC(=O)c1cccnc1Cl)C(=O)NC1CCCCC1 (stereo unspecified),2.76%
7,O=C(CCCN1C(=O)C(c2ccccc2)Oc2cccnc21)Nc1ccccc1Br (stereo unspecified),-5.83%
8,Oc1ccc(-c2nc3ccccc3nc2-c2ccc(O)cc2O)c(O)c1,-7.06%
9,c1ccc2[nH]c(-c3nc4ccccc4[nH]3)nc2c1,80.8% (active)
10,Nc1ccc(Nc2ccccc2)cc1,69% (active)
11,O=C(N/N=C/c1sc(N2CCCCC2)nc1-c1cccs1)c1cccnc1,40.5% (active)
12,CNC(=O)c1ccc(CN(C)C(=O)c2cc(C3CC3)nc3c2cnn3C(C)C)cc1,-4.2%
13,COc1cc(NC(=O)C2=C(C)OCCS2)c(Cl)cc1C(=O)NCCCN1CCCC(C)C1 (stereo unspecified),-6.48%
14,O=C(OCc1cn([C@H]2C[C@H](c3ccccc3)N(C(=O)c3cccs3)C[C@@H]2O)nn1)c1ccccc1,-11.7%
15,COc1cnc(-c2ccccn2)nc1Oc1ccc(C(C)(C)C)cc1,56.8% (active)
16,O=C(Nc1ccc(OC(F)(F)F)cc1)c1ccc2c(c1)no[n+]2[O-],42.3% (active)
17,Cc1ccc(/C=N/NC(=O)Cn2nc(C)c(Br)c2C)o1,-6.04%
18,O=C(OCc1ccccc1)N1CCC2CC1c1cc(N3CCN(S(=O)(=O)c4cc(Cl)cc(Cl)c4)CC3)ccc12 (stereo unspecified),-4.06%
